Compounds without any hit were thinned out: in the full panel of roughly 83,000, 20% have a hit.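 Plates (96-well) were seeded with cells, treated with compound at one concentration, and incubated for 48 hours before percent growth was determined.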 Unmarked numbers belong to inactive results. The source made the active and inactive calls. How the source made its calls: active means growth percent below 10; inactive means the rest.
Experiments:
Assay in all cases: NCI-60 one-dose screen, 48 h (100 = growth as untreated, 0 = no growth, -100 = all killed)
Conditions in all cases: 10 µM
NCI-H23 lung = system: NCI-H23 lung
NCI-H226 lung = system: NCI-H226 lung
NCI-H322M lung = system: NCI-H322M lung
HOP-62 NSCLC = system: HOP-62 NSCLC
NCI-H460 lung = system: NCI-H460 lung
HOP-92 NSCLC = system: HOP-92 NSCLC
NCI-H522 lung = system: NCI-H522 lung
A549/ATCC NSCLC = system: A549/ATCC NSCLC
786-0 renal = system: 786-0 renal
COLO 205 colon = system: COLO 205 colon

| Compound | growth (NCI-H23 lung) | growth (NCI-H226 lung) | growth (NCI-H322M lung) | growth (HOP-62 NSCLC) | growth (NCI-H460 lung) | growth (HOP-92 NSCLC) | growth (NCI-H522 lung) | growth (A549/ATCC NSCLC) | growth (786-0 renal) | growth (COLO 205 colon) |
| --- | --- | --- | --- | --- | --- | --- | --- | --- | --- | --- |
| CCN(CC)CCn1c(=N)n(CC(O)c2ccc(Cl)c(Cl)c2)c2ccccc21 (stereo not given) | 91.2% | 92.2% | 99.5% | 85.3% | 104% | 58.1% | 45% | 89.6% | 79.9% | 18.5% |
| Cc1ccc(-n2c(-c3cc4c([nH]c5ccccc54)c(-c4cccc(O)c4)n3)n[nH]c2=S)cc1 | 22.9% | -27.1% (active) | -2.32% (active) | -24% (active) | 4.05% (active) | 34.3% | -39.9% (active) | 2.93% (active) | 10.8% | 17.8% |
| O=C(NC1CCN(Cc2ccccc2)CC1)c1cc(-c2ccncc2)nc2ccc(Cl)cc12 | 38.3% | 26.9% | 32.5% | 45.6% | 6.31% (active) | 27.7% | 28.6% | 6.48% (active) | 31.1% | 18.5% |
| COc1cc(OC)cc(-c2ccc(-c3ccc(C(=N)N)cn3)o2)c1 | 61.6% | 60.7% | 2.03% (active) | 6.78% (active) | -76.6% (active) | -21.8% (active) | -50.7% (active) | 4.73% (active) | -40.2% (active) | -56.9% (active) |
| COc1ccc(C(=O)/C=C/c2cc(-c3ccc4c(c3)OCO4)n[nH]2)cc1OC | 61.6% | 39.6% | 36.3% | 51.1% | 15.7% | 55.7% | 19.4% | 37.9% | 71.7% | 56.1% |
| COc1cc(CSc2nc3ccc(C)cc3c(=O)n2Cc2ccccc2)cc(OC)c1OC | 21.3% | 47.3% | 46.2% | 40.5% | 17.7% | 56.6% | -14.5% (active) | 40% | 46.8% | -18.7% (active) |
| CC(C)c1[nH]nc2c(NCc3ccc(-c4ccccn4)cc3)nc(SCCN)nc12 | -34.8% (active) | -0.633% (active) | 10.3% | -15.3% (active) | 3.31% (active) | -11.1% (active) | -54.8% (active) | 6.81% (active) | 6.26% (active) | -48.2% (active) |
| CCCCCc1cc[n+](CC(=O)c2ccc(Cl)cc2)cc1 | 81.5% | 90.8% | 85.3% | 92.7% | 98.5% | 78% | 72.1% | 91.3% | 76.2% | 80.5% |
| CCOC(=O)[C@@H]1[C@H](c2ccccc2)[C@H]([N+](=O)[O-])[C@H](c2cn(-c3ccccc3)nc2C)N1Cc1ccccc1 | 88.6% | 66.6% | 104% | 64.2% | 41.9% | 69.8% | 80.6% | 66.2% | 74.5% | 64.7% |
| Cc1nnc2c3nnc(-c4ccc(Cl)cc4)n3c3ccccc3n12 | 103% | 94.7% | 86.4% | 93.4% | 103% | 79.5% | 86.6% | 96.8% | 97.2% | 111% |
| COc1cc(Nc2ccnc(N3CCN(c4ccnc5cc(Cl)ccc45)CC3)n2)cc(OC)c1 | 9.65% (active) | 9.15% (active) | 23.2% | 9.41% (active) | 6% (active) | -16.6% (active) | -23.2% (active) | 7.47% (active) | -17.9% (active) | -10.7% (active) |
| COC(=O)C1(C(=O)OC)C2C(=O)C3C(C21)C3(C(=O)OC(C)(C)C)C(=O)OC(C)(C)C (stereo not given) | 107% | 89.5% | 108% | 99.9% | 113% | 97.8% | 111% | 109% | 102% | 115% |
| COc1ccc(/C=C2\SC(=S)N(CCCN3CCOCC3)C2=O)c(OC)c1 | 98.9% | -99.3% (active) | 111% | 125% | 105% | 87.1% | 79.7% | 102% | 106% | 108% |
| COc1cc(-c2nc3ccccc3[nH]2)ccc1OCC(=O)N=Nc1c(O)[nH]c2ccccc12 | 90% | 105% | 96% | 99.6% | 109% | 78.1% | 80.1% | 105% | 97.8% | 74.6% |

Source: PubChem BioAssay (NCI)
